The supplement of paper PMC4166925
± gives the standard deviation of the averaged measurements. The full ranking holds about 33,000 sequences; the median of “E-score (dimensionless, -0.5 to 0.5)” is about -0.046, and the highest 2% start at about 0.36. What follows is part of a selection rich in the highest values, with near analogues and random picks from the rest.

The sequences below were run on T1, SpTbr T-box DNA-binding domain (GST fusion) (assay: PBM E-score of 8-mer (E-score (dimensionless, -0.5 to 0.5)); Tbr is Tbrain of the sea star Patiria miniata (Pm) or the sea urchin Strongylocentrotus purpuratus (Sp); higher = stronger binding preference). Conditions: the construct has about 5 more residues each side.
T1 sequence: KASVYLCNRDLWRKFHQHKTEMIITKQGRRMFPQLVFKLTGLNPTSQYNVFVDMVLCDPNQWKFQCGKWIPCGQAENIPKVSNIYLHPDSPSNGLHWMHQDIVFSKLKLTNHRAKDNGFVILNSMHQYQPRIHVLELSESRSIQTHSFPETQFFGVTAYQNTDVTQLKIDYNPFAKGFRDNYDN
Description: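 Universal protein-binding microarray (Agilent AMADID 016060, 60-bp probes with a 35-bp variable region) incubated with 200 nM GST-fused Strongylocentrotus purpuratus Tbr T-box DNA-binding domain (residues 362-554) in PBS pH 7.5. Scored for every ungapped 8-mer (given with its reverse complement) as E-score (range -0.5 to 0.5; >0.45 counts as bound) and Z-score of median probe intensity. Two replicate arrays (datasets 1 and 2).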
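Further: protein at 200 nM in PBS on universal double-stranded arrays.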

Sequence	PBM E-score of 8-mer
CAAAAAAA	-0.1537 ± 0.00074
GACTCTCA	0.0161 ± 0.056
CAGAGGAG	-0.063 ± 0.011
GTGTCAAC	0.4761 ± 0.0027
AAGCGCGC	0.0762 ± 0.0076
GACAATTA	0.029 ± 0.11
ACGATCAC	0.119 ± 0.031
GTATTGAC	-0.0627 ± 0.015
CGTGTGAA	0.4643 ± 0.0031
GATGCGAA	0.202 ± 0.066
ACGTCCTA	-0.17 ± 0.032
ATCACGCC	0.403 ± 0.0051
CACACTCA	0.407 ± 0.0072
CACACGTC	0.451 ± 0.0092
CCACCAGG	-0.177 ± 0.03
GCCTCCGA	-0.0614 ± 0.071
GACAATCC	0.0693 ± 0.021
CGTGTTAC	0.308 ± 0.0063
CACGTGAC	0.286 ± 0.042
GCCACGGC	-0.0294 ± 0.015
GACACGTC	0.333 ± 0.0087
CAGGTGCA	0.265 ± 0.028
ATAGCACA	0.156 ± 0.06
AGCCTATC	-0.168 ± 0.1
AAGGGAGA	-0.13 ± 0.033

Sequence	PBM E-score of 8-mer
GTGTCACA	0.436 ± 0.011
CTGTAAAC	0.132 ± 0.0059
ACCATAGC	0.0118 ± 0.017
CCACTTAG	-0.0238 ± 0.042
GATAGCCC	-0.217 ± 0.0042
CGGTGACA	0.326 ± 0.026
GGGTGAAA	-0.0551 ± 0.015
CGTGACGC	0.192 ± 0.033
CGACCCAC	0.00361 ± 0.024
AGCAGGTA	-0.132 ± 0.031
CCACCATC	0.0489 ± 0.024
CGCTGTAC	-0.164 ± 0.046
AAAGGTAC	-0.0923 ± 0.05
AGGGGGTG	0.269 ± 0.055
AGACACCG	0.0814 ± 0.026
ACGGTTAT	0.0286 ± 0.041
GATCGCGC	0.352 ± 0.025
CACTTCAC	0.39 ± 0.0097
ACACTCAG	0.232 ± 0.042
ACTGTCAA	0.183 ± 0.035
ATGGTGTA	0.127 ± 0.015
CCAACACA	0.299 ± 0.017
CAAGGTGG	0.311 ± 0.015
GGTTATCA	0.0778 ± 0.034
CAACACGC	0.203 ± 0.0098

Sequence	PBM E-score of 8-mer
TCTGCGAA	0.202 ± 0.04
ACTCGATG	-0.0556 ± 0.081
CTCACATA	0.157 ± 0.034
GACACCCC	0.405 ± 0.026
AGACTTAT	0.00662 ± 0.019
GATTTTCC	-0.00302 ± 0.027
CAGCGTGG	-0.111 ± 0.012
AAGGTGAC	0.381 ± 0.026
GTGTCAAA	0.444 ± 0.0081
CACCTTCC	0.401 ± 0.014
CAACACCC	0.433 ± 0.012
ATGACCTA	-0.132 ± 0.046
GAATCTGC	-0.0922 ± 0.056
ACGTGTTG	0.367 ± 0.00092
ACGGTGAG	0.0305 ± 0.02
CGCAAGAC	0.07366 ± 4.2e-05
ACGCTCAG	0.0449 ± 0.0089
GGACAACA	0.0909 ± 0.012
AGCTAACT	-0.27 ± 0.067
ACTAGGTA	-0.0768 ± 0.014
AGGGTGCC	0.267 ± 0.013
ATTCGCGA	0.392 ± 0.02
ACACTTAA	0.336 ± 0.027
CGTAACAC	0.3104 ± 0.0022
AATAGCCC	-0.194 ± 0.016

Sequence	PBM E-score of 8-mer
CACCTCAG	0.376 ± 0.0075
GCATGGGC	-0.0364 ± 0.0065
AGGTGTCC	0.428 ± 0.0068
GAACTTGA	-0.0691 ± 0.0032
GGCGTGAA	0.473 ± 0.0057
AACTATAT	-0.0107 ± 0.13
ACGTGACA	0.3127 ± 0.0018
AGGGCGTG	0.281 ± 0.01
ATGCGACA	0.285 ± 0.0073
ACACCCCT	0.385 ± 0.013
CTTAACAA	0.243 ± 0.0056
AACGTGTA	0.135 ± 0.074
AAGTGACT	0.0603 ± 0.012
ATCGTCAT	-0.00478 ± 0.05
GATATAGC	0.118 ± 0.023
ACAATAGA	-0.149 ± 0.042
AACGCCAT	0.199 ± 0.029
CGTTAACG	0.372 ± 0.0041
GATGCGCA	0.014 ± 0.028
ACAGCTTC	0.208 ± 0.017
CATCACAA	0.204 ± 0.042
ACTTGTGA	0.412 ± 0.011
AGCTTTGA	-0.239 ± 0.067
CACGTGTA	0.272 ± 0.0034
CGAAATCG	0.2456 ± 0.0015

Sequence	PBM E-score of 8-mer
ACTAGGAT	-0.2518 ± 0.0023
GACCTTCA	-0.0627 ± 0.081
CGTATGCC	-0.271 ± 0.057
AAAACTCC	-0.156 ± 0.054
TTGTCAAA	0.0897 ± 0.09
CGCTGGCC	-0.032 ± 0.027
AACTCTTG	-0.0545 ± 0.035
GGTGTGAC	0.4822 ± 0.0041
ATACTTGG	-0.22 ± 0.046
AAAAGGTT	-0.0952 ± 0.076
GGTTAACA	0.287 ± 0.012
CTTTCAGC	-0.162 ± 0.032
CTGAGAAC	0.0561 ± 0.038
CCACCTCG	0.228 ± 0.019
CGTGTCAG	0.25651 ± 0.00017
CCGCTACC	0.162 ± 0.04
CGCACATC	0.338 ± 0.022
CAGCAACC	-0.109 ± 0.025
GTGCCATA	0.222 ± 0.024
CTCACCAC	0.218 ± 0.037
GAACACTA	0.013 ± 0.018
ACACACCC	0.33 ± 0.0064
ACACCACT	0.269 ± 0.02
GGCGGCCA	-0.156 ± 0.03
CCTCGCGA	0.306 ± 0.0057

Sequence	PBM E-score of 8-mer
CAACACCA	0.37255 ± 7.8e-05
AAACCTTA	-0.0223 ± 0.025
ACAACGAT	-0.00065 ± 0.016
AGTGAGGA	0.246 ± 0.028
GCCGTGAA	0.354 ± 0.018
ATCACTTG	0.169 ± 0.064
GGGTGTCA	0.475 ± 0.0055
AACGCCTT	0.367 ± 0.041
CGGCCCAG	-0.2798 ± 0.0014
GCACCCTA	0.118 ± 0.032
GATTCACA	0.392 ± 0.0093
ACTAACAG	0.1931 ± 0.00053
CCCCTTCG	-0.137 ± 0.046
AGGGTGTG	0.449 ± 0.011
AGACCTTG	-0.19 ± 0.022
CCACCCGC	0.105 ± 0.028
TACTTCGA	-0.0694 ± 0.013
CGTTGACA	0.414 ± 0.0098
AAGGTGCC	0.364 ± 0.0073
AAACCTAG	0.0536 ± 0.035
ACACTCTA	0.325 ± 0.017
ACAACACA	0.349 ± 0.0079
GGGCGTCA	0.376 ± 0.017
ACTGTGAG	0.269 ± 0.031
ATGCGGGA	-0.193 ± 0.03

Sequence	PBM E-score of 8-mer
GCGCGAAA	0.4374 ± 0.0039
GTTCACAA	0.376 ± 0.02
CAGAGATC	-0.204 ± 0.022
GTGCTAAC	0.432 ± 0.012
TAGTGTGA	0.453 ± 0.011
GGGTGCGA	0.4746 ± 0.00052
GACTGTCA	0.144 ± 0.037
TACGCCTA	0.0945 ± 0.018
AAGGAGGG	-0.0491 ± 0.018
CACAGGTG	0.453 ± 0.005
CCCACCCG	0.0685 ± 0.054
GTGTGATA	0.459 ± 0.0047
TCAAGGAA	-0.0393 ± 0.033
GACATTGC	0.0656 ± 0.018
CAGTAACC	0.048 ± 0.029
GCACGTGC	0.312 ± 0.081
CGGTGTGA	0.456 ± 0.0098
ATACGCAC	0.153 ± 0.063
CACAACAA	0.285 ± 0.028
CGCGACAA	0.309 ± 0.0049
AGTCTGGG	-0.278 ± 0.029
ACACCCTC	0.402 ± 0.016
GCGCTAAA	0.338 ± 0.014
